From PubChem
Sampled rows, rich in hits. Any-hit rate of the full collection: about 7.3%.
FLuc counter: qHTS profiling assay for firefly luciferase inhibitor/activator using purifed enzyme and Km concentrations of substrates (counterscreen for miR-21 project); Luciferin 4-monooxygenase (Photinus pyralis), P08659; purified FLuc, Km substrates, luminescence inhibition; Potency, µM (highest dose often 57.5 µM), actives largely listed as inhibitors; 6.9% of 360,000 active; also: nearly all actives have a fitted effect of over 55% in size
Target sequence (P08659 whole entry, looked up): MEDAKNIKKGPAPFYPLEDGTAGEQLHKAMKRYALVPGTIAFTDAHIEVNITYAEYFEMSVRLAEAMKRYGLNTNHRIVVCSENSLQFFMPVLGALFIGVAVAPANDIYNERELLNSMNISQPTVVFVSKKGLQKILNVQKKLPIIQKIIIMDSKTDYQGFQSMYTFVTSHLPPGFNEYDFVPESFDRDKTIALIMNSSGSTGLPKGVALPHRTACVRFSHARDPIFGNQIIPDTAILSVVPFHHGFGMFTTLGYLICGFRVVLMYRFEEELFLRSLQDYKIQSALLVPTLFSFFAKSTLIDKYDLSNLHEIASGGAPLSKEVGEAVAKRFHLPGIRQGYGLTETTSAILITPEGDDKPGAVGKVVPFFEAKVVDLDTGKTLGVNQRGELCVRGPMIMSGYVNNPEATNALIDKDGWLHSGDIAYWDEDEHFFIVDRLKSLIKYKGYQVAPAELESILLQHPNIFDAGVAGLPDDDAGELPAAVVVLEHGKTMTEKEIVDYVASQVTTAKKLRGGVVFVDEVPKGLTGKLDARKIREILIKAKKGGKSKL
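Purified P. pyralis luciferase (10nM final) with 10uM D-luciferin and 10uM ATP (Km levels) in 50mM Tris acetate pH 7.5, 10mM Mg acetate, 0.01% Tween-20, 0.05% BSA; qHTS 6-point titration, ~60 µM downward; luminescence read.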
SMN2 splice up: qHTS Assay for Enhancers of SMN2 Splice Variant Expression | HEK293 SMN2-luciferase splicing reporter, luminescence, 30-36 h | Potency, µM (series often up to 46.1 µM), hits mostly activators | 2.8% of 210,000 active; also: nearly all actives have a fitted effect of over 55% in size
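HEK293 cells carry an SMN2 […]–luciferase reporter in which exon 7 inclusion puts luciferase in frame. Cells were plated 10-12 h before compound addition, then incubated 30-36 h at 37C. ONE-Glo luminescence was read; sodium butyrate at 4.5 mM final served as control.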
Rab9 prom act: qHTS Assay for Rab9 Promoter Activators; Potency, µM (doses to about 9.22 µM), most hits filed as activators; Huh7 Rab9 promoter-luciferase reporter, luminescence, 24 h; 2.8% of 320,000 active; AID 485297, 2010; also: nearly all actives have a fitted effect of over 60% in size
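Quantitative HTS format; Huh7 Rab9-luciferase reporter cells (1500/well) receive compound 2 h post-plating, incubate 24 h at 37 °C, then get luciferase reagent for 10 min before luminescence reading.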
KinaseGlo FLuc: Counterscreen for Luciferase (Kinase-Glo TM) Inhibition; Luciferin 4-monooxygenase (Photuris pensylvanica), Q27757; Kinase-Glo luciferase, ATP luminescence, 8 min; Potency, µM (doses to about 38.3 µM), most hits filed as inhibitors; 0.28% of 200,000 active; AID 1379, 2008; also: nearly all actives have a fitted effect of over 60% in size
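Light output from Kinase-Glo luciferase with luciferin and 10 uM ATP in 50 mM imidazole pH 7.2, KCl, MgCl2, Tween 20, BSA; compound pin-delivered, 8-min ambient incubation, then luminescence read.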
NPC1 promoter act: qHTS Assay for NPC1 Promoter Activators; 2.4% of 320,000 active; AID 485313, 2010; Huh7 NPC1 promoter luciferase reporter, 24 h; Potency, µM (titrated, usually from 9.22 µM), hits mostly activators; also: nearly all actives have a fitted effect of over 60% in size
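Huh7 reporter cells (NPC1 promoter driving luciferase) are dosed with compound for 24 h at 37 °C, 5% CO2; luciferase detection reagent is then added and luminescence measured after 10 min at ambient temperature.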
ELG1 genotoxic: qHTS screen for small molecules that induce genotoxicity in human embryonic kidney (HEK293T) cells expressing luciferase-tagged ELG1; HEK293T ELG1-luciferase reporter, luminescence, 16 h; Potency, µM (doses to about 46 µM), most hits filed as activators; 1.3% of 330,000 active; AID 504466, 2011; also: nearly all actives have a fitted effect of over 60% in size
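ELG1-luciferase HEK293T cells, 2,000/well; compound pinned in; 16 hr, 37 °C, 5% CO2; ONE-Glo, 30 min RT; luminescence on CCD imager.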
Hits are given with their value; . = inactive; ? = inconclusive; / = not tested or not shown; [ ] = dose if it differs, or a comment. Calls follow the shape of the dose curve; as a rule, active = well fitted curve in the direction sought with a large enough effect; inconclusive = small, poorly fitted or top-dose-only effect, or another doubt; inactive = no such curve, though single readings can be large; an effect the other way counts as inactive or inconclusive.

SMILES	FLuc counter	SMN2 splice up	Rab9 prom act	KinaseGlo FLuc	NPC1 promoter act	ELG1 genotoxic
CCOC(=O)c1cnc(SCCc2ccccc2)nc1N	3.01µM	12.6µM	1.58µM	.	3.16µM	?
CN(C)c1ccc(/C=N/NC(=O)c2ccc(CN3CCOCC3)cc2)cc1Br	19µM	.	.	.	.	.
COc1ccccc1N1CCN(/N=C/c2cccc(O)c2)CC1	13.5µM	.	?	.	.	?
Cc1cccc(CNC(=O)CCCn2c(=O)c3cccn3c3ccc(F)cc32)c1	.	/	/	/	/	/
Cc1ccccc1C1=NC(c2ccc(F)cc2F)ON1 (centres undefined)	24µM	.	.	.	.	11µM
Fc1ccccc1-c1nc(N2CCN(c3cccc(Cl)c3)CC2)c2ccccc2n1	.	.	/	/	/	/
O=C(NCC(c1cccs1)S(=O)(=O)c1ccccc1)c1ccc(C(F)(F)F)cc1 (centres undefined)	.	/	/	/	/	/
O=C(COC(=O)c1cc(Cl)ccc1O)c1ccc2c(c1)OCO2	1.9µM	/	.	/	?	.
CCOc1ccc(NC(=O)NCc2cccnc2)cc1	.	/	.	.	.	.
Nc1ccccc1C(=O)N=Nc1[nH]c(N)c2ccccc12	3.79µM	17.8µM	2.82µM	.	3.55µM	?
COc1ccc(NC(=O)Cn2c(=O)n(-c3cccc(C)c3)c(=O)c3c2c2cc(C)ccc2n3C)cc1Cl	.	.	/	/	/	/
Cc1cc(NC(=O)c2ccccc2Cl)no1	15.1µM	?	3.98µM	.	?	?
CCCOc1ccc(C(=O)CCC(=O)OCC(=O)Nc2ccc(OCC)cc2)cc1	.	/	.	/	.	.
O=C(NC1CCCCC1)c1cc(-c2ccc(O)cc2)on1	?	/	3.16µM	/	2.51µM	?
O=S(=O)(c1cccc(F)c1)N1CCC(Oc2ccc(-n3cnnn3)cc2)CC1	.	.	/	/	/	/
NC(=O)[C@H]1CC2(CC(c3cccc(NC(=O)COc4ccc(Cl)cc4)c3)=NO2)CN1C(=O)Cc1ccc([N+](=O)[O-])cc1 (some centres undefined)	9.53µM	/	.	/	.	.
COc1ccc(CC(=O)Nc2cc3oc4ccccc4c3cc2OC)cc1	15.1µM	14.1µM	?	.	?	.
COc1ccc(NC(=O)n2nc(OC(=O)c3cccs3)cc2N)cc1	17µM	/	.	/	.	?
O=C(NC1CCCCC1)c1ccc2c(c1)OCCO2	13µM	/	3.2µM	/	1.4µM	21µM
N=C1C(c2nc3ccccc3[nH]2)=C(O)CN1C1CCCCC1	?	/	2µM	/	3.16µM	?
Cc1ccccc1OCC(=O)Nc1cccc(NC(=O)c2ccco2)c1	11µM	.	?	.	.	.
COc1ccccc1C(=O)N=c1sc2c(C)ccc(OC)c2n1C	15µM	/	.	/	?	?
Cc1ccc(C(=O)N/N=C\c2ccncc2)s1	?	/	.	/	.	?
COC(=O)c1ccc(COc2ccc3ccc(=O)oc3c2)o1	.	/	.	/	.	.
O=C1/C(=C/c2cccnc2)CCc2c1[nH]c1ccccc21	9.5µM	/	3.2µM	.	.	.
SMILES	FLuc counter	SMN2 splice up	Rab9 prom act	KinaseGlo FLuc	NPC1 promoter act	ELG1 genotoxic
CCOc1ccc(-n2c(SCC(=O)Nc3cc(C)ccc3C)nc3c([nH]c4ccccc43)c2=O)cc1	.	/	/	/	/	/
CS(=O)(=O)C1=NN2C(=N)/C(=C\c3ccc(OC(=O)c4ccco4)cc3)C(=O)N=C2S1	?	/	.	/	.	.
O=C(N/N=C\c1cccnc1)c1ccc(Cl)s1	13.5µM	/	.	/	.	?
CCN1CCN(c2ccc(NC(=O)c3ccc4c(c3)OCCO4)cc2C)CC1	6.7µM	/	1.6µM	/	2.8µM	?
CCOc1ccc(NC(=S)NCc2nc3ccccc3[nH]2)cc1	.	.	.	.	.	.
CCc1cccc(CC)c1NC(=O)CCS(=O)(=O)c1ccc(Br)s1	.	.	/	/	/	/
O=C(O)COc1ccccc1/C=N/NC(=O)c1cc(-c2ccc(F)cc2)nc2ccccc12	1.9µM	.	.	.	.	.
CCCCNC(=O)Nc1ccccc1C(=O)NCCC	.	.	.	.	.	.
Cc1cc(C(=O)COC(=O)C2=COCCO2)c(C)n1-c1cccc(F)c1	1.9µM	/	0.562µM	/	1.41µM	?
CCc1c(C)sc2c1CCN(Cc1ccc(F)cc1)C2c1ccccc1 (centres undefined)	.	/	/	/	/	/
COc1ccc(NC(=O)C(=O)c2cn(CC(=O)N3CCCC3)c3ccccc23)cc1	12µM	/	.	/	.	?
Cc1cccc(C(=O)O/N=C(\N)c2ccc(Br)cc2)c1	3µM	.	0.71µM	.	0.56µM	11µM
CC(C)CN(C(=O)c1ccc(=O)n(C)n1)c1nc2ccccc2s1	.	20µM	.	.	.	.
CN1CCc2c(sc(NC(=O)C3COc4ccccc4O3)c2C(N)=O)C1 (centres undefined)	.	/	?	/	?	23µM
Cc1ccc(C(=O)O/N=C(\N)c2ccc(Br)cc2)cc1C	?	.	.	.	.	16µM
Cc1ccc(-c2cc(C(=O)NCCCn3ccnc3)c3ccccc3n2)s1	16.9µM	.	.	.	.	.
COc1ccc(-c2nc3ccccn3c2CN2CCN(c3ccccc3F)CC2)cc1	16.9µM	.	.	.	.	.
Cc1ccc(Cn2c(Cc3ccccc3)nc3ccccc32)cc1	?	.	.	.	.	.
COC(=O)c1ccccc1NC(=O)NC1CCCC1	.	/	.	/	.	.
COc1ccc(Cl)cc1NC(=O)Nc1ccccc1SC	.	.	.	.	.	.
Cn1cccc1C(=O)N1CCC2(CC1)CCN(c1cccc(-c3ccccc3)c1)CC2	/	.	/	.	/	/
COc1cccc(C(=O)N/N=C(/c2ccccc2)c2ccccn2)c1	19µM	.	.	.	.	.
COc1ccc(Cl)cc1C(=O)O/N=C(\N)c1ccncc1	.	/	.	/	.	.
COC(=O)Nc1nc2ccc(SC(C)C)cc2[nH]1	?	?	.	.	.	5.8µM
Cc1nn(-c2ccccc2)c(/N=C/c2ccccc2O)c1-c1ccccc1	.	11µM	2.8µM	.	2.2µM	?
Cc1ccc(C(=O)CCS(=O)(=O)c2ccc(F)cc2)cc1	0.76µM	/	.	/	.	.
CCC1Oc2ccc(C)cc2N(CC(=O)NCCc2ccccc2)C1=O (centres undefined)	.	/	/	/	/	/
CC(=O)Nc1nc2c(s1)CCc1ccccc1-2	?	/	.	/	.	.[9.26 µM]
